TNAP Pi inh: inhibitors of human tissue-nonspecific alkaline phosphatase | AID 614 | P05186 | 21,000 tested, under 10 active | inhibition, % at 20 µM | purified TNAP, pNPP, malachite green phosphate absorbance
Target sequence (P05186 whole entry, looked up): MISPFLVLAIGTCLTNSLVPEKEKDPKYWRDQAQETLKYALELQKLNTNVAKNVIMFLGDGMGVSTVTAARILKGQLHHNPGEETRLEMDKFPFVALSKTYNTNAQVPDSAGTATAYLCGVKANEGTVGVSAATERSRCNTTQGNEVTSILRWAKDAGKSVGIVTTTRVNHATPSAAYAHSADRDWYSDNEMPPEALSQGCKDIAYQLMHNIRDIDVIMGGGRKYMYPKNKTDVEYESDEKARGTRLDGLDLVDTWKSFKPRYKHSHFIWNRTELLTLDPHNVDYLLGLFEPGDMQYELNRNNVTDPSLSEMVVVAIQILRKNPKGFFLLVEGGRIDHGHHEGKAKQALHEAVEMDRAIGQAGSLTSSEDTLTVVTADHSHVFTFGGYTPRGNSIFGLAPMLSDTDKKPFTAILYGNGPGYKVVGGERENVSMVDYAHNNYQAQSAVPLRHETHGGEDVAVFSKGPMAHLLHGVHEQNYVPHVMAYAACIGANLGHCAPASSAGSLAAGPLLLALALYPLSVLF
TNAP pNPP inh: inhibitors of human tissue-nonspecific alkaline phosphatase. purified TNAP, pNPP hydrolysis, absorbance 405 nm. P05186. inhibition, % at 20 µM. 21,000 tested, under 10 active;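 note: 0% = DMSO only wells and 100% = 1 mM levamisole wells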
Numbers without * were called inactive. A selection follows.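 Rule for the calls: active = inhibition above 50% at the 20 µM single-dose screen; inactive = the rest.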

SMILES	TNAP Pi inh	TNAP pNPP inh
Cc1cc(NC(=O)CSc2nnc(-c3ccoc3C)o2)no1	12	5
COC(=O)CNC(=O)C1CCN(c2nc(C)cc(C)n2)CC1	-5	-6
CCn1c(CNc2ccccc2Cl)nnc1SCCN1CCCCC1	13	7
O=C1CC(N2CCOCC2)C(=O)N1c1cc(Cl)cc(Cl)c1 (stereo unspecified)	3	-3
COc1ccc2[nH]c(=O)c(CN(Cc3nnnn3Cc3ccccc3)CC3CCCO3)cc2c1 (stereo unspecified)	-12	4
Cc1ccc(Cn2c(N3CCCCCC3)nc3c2c(=O)[nH]c(=O)n3C)cc1	10	4
O=C(CCC1CCCC1)Nc1ccc(Br)cn1	10	3
CCn1c(SCC(=O)NCc2ccccc2)nnc1-c1ccccc1O	-5	-6
O=S(=O)(c1ccc(Br)c2nsnc12)N1CCOCC1	7	4
Cc1c(/C(O)=C2\C(=O)C(=O)N(CCN(C)C)C2c2cccs2)cnn1-c1ccccc1 (stereo unspecified)	8	1
O=C1COc2ccc(C(=O)c3ccccc3)cc2CN1	9	5
O=C(NCCn1cccc1)c1cccc2ccccc12	-35	6
CCn1c(COc2ccccc2C)nnc1SCC(=O)N1CCC(C)CC1	10	7
COc1ccc(C2C(C(C)=O)=C(O)C(=O)N2c2cccnc2)c(OC)c1 (stereo unspecified)	3	0
COc1cccc(/C(O)=C2/C(=O)C(=O)N(CCCN(C)C)C2c2cccc(Cl)c2)c1 (stereo unspecified)	10	4
CC(=O)c1cc(OC(=O)c2ccncc2)ccc1OC(=O)c1ccncc1	6	5
O=C1C=C(c2ccccc2)C(O)(c2ccccc2)C1 (stereo unspecified)	0	-4
COc1ccc(C(=O)CSc2nnc(C(CO)NC(=O)c3ccc(OC)cc3)n2C)cc1 (stereo unspecified)	2	2
C=CCNC(=O)c1ccccc1NC(=O)c1ccccc1	16	5
Cn1c(=O)[nH]c(=O)c2c1nc(NCCc1ccccc1)n2CC(O)COc1ccccc1 (stereo unspecified)	-8	-2
COC(=O)c1ccc(Cn2nnc3c(sc4nc(N5CCOCC5)c5c(c43)CCCC5)c2=O)o1	6	0
Cc1cc(C(=O)CSc2nnc(-c3ccc(OC(F)F)cc3)o2)c(C)n1Cc1cccs1	6	1
CN(C)/C=C1\N=C(c2cccs2)OC1=O	-1	-2
COc1cc(SC)ccc1C(=O)NCCCOC(C)C	-2	3
Clc1ccc(CSc2nnc(-c3ccncc3)o2)c(Cl)c1	-5	-3
SMILES	TNAP Pi inh	TNAP pNPP inh
Cc1ccc2[nH]c(=O)c(CN(C)C(=O)c3ccccn3)cc2c1	-17	5
CN(C)S(=O)(=O)Nc1ccc(NS(=O)(=O)N(C)C)c(S(=O)(=O)c2ccccc2)c1	-15	-8
Cc1cccnc1NC(=O)c1c(O)c2ccccc2n(C)c1=O	6	3
CCOC(=O)c1[nH]c2ccc(F)cc2c1NC(=O)CN1CCc2cc(OC)c(OC)cc2C1	4	-1
CN1CCc2c(C#N)c(N3CCCCC3)nc(N3CCOCC3)c2C1	8	3
COC(=O)c1cc(C)sc1NC(=O)CCCC(=O)O	4	-7
CN(CC(=O)NC1CCCCC1)S(=O)(=O)c1ccc(Cl)cc1	7	-2
O/N=C1/CCCSc2ccccc21	6	3
CC(=O)N(CCCN(C)C)CCC(C)CCC=C(C)C (stereo unspecified)	6	3
COC(=O)CN(c1ccc(OC)c(OC)c1)S(C)(=O)=O	5	-1
C=CCn1c(SCc2ccccc2C#N)nnc1-c1cc(Br)ccc1O	9	3
O=C1NCC(COCC2CC=CCC2)O1 (stereo unspecified)	0	0
CN1CCCCc2c1nc1c(c2N)CCCC1	0	0
CC(C)COc1ccc(C(=O)NCc2ccco2)cc1	7	1
CCn1c(COc2ccccc2C)nnc1SCC(=O)NCc1ccccc1	8	5
COc1ccc2c(c1)c(=O)oc1c(C)c3occ(C)c3cc12	9	1
C=C(C)CSC1=C(C#N)C(c2ccsc2)CC(=O)N1 (stereo unspecified)	0	0
Cn1ccnc1C(O)(c1nnc(-c2ccccc2)o1)C(F)(F)F (stereo unspecified)	-3	-9
Cc1cccc(C)c1NC(=O)CSc1nnc(-c2ccco2)n1N	-15	3
CN1CCN(c2ccccc2NC(=O)c2cc(Br)ccc2Cl)CC1	12	3
CCc1ccc(OCc2nnc(SCCN3CCOCC3)n2CC)cc1	5	2
N#Cc1nc(COc2ccc(Br)cc2)oc1N1CCCC1	11	4
O=C(NCCN1CCOCC1)c1ccc(-c2ccccc2)cc1	10	8
CCc1noc(C)c1C(=O)N1CCOCC1	4	-4
CN(C)S(=O)(=O)c1ccc(C(=O)Nc2ccnn2C2CCCCC2)cc1	-3	-2
SMILES	TNAP Pi inh	TNAP pNPP inh
Cc1cccc(OCCN2CSC(=S)N(C)C2)c1	0	0
COC(=O)C1=C2SC(C)C(=O)N2C(N)=C(C#N)C1c1cc(OC)c(OC)c(OC)c1 (stereo unspecified)	0	-11
COC(=O)c1ccccc1NC(=O)c1ccccc1OC	2	0
N#Cc1ccsc1NC(=O)c1cnccn1	19	9
CC(C)NS(=O)(=O)c1ccc(OCC(=O)Nc2ccccc2F)cc1	5	0
Cc1ccccc1OCC(=O)Nc1ccc2c(c1)COC2=O	8	4
Cc1cc(C)c2oc(=O)cc(CN3CCN(Cc4ccc5c(c4)OCO5)CC3)c2c1	9	3
O=C(Cn1nc(-c2ccccc2F)ccc1=O)NCc1ccc2c(c1)OCO2	8	4
O=C(OC(C(=O)NCc1ccc2c(c1)OCO2)c1ccccc1F)c1ccco1 (stereo unspecified)	13	4
COCCn1c(SCc2nc3ccccc3s2)nc2ccccc21	-6	2
CC(C)NC(=O)COC(=O)c1ccc(O)cc1	17	2
Cc1occc1C(=O)N1CCN(S(C)(=O)=O)CC1	-30	0
CN(C)C=Nc1nonc1-c1ncn[nH]1	16	6
Cc1ccc(C(=O)OCC(=O)Nc2sc3c(c2C#N)CCCCC3)cc1NC(=O)c1ccco1	-3	10
COc1ccc(OC)c(N/C(C)=C/C(=O)c2ccc(C)o2)c1	0	0

Assay outcomes as filed in PubChem BioAssay.
